Source: PubChem
KCNH2 3.1 block – qHTS for Inhibitors of KCHN2 3.1: Mutant qHTS | 340,000 compounds, 0.95% hits | Potassium voltage-gated channel subfamily H member 2, brain isoform KCNH2 3.1 (human) | U2OS KCNH2 3.1, thallium flux FluxOr; hits give low values | AID 720553, 2013 | activity change, % (tested at about 1.8 µM);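 active = maximum activity change below -70%; inconclusive = maximum activity change from -70% to -50%; inactive = maximum activity change above -50%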;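 also: thallium influx rate constant from kinetic fluorescence after stimulation buffer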
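Kinetic fluorescence (2 min after stimulation buffer) measures Tl+ influx through KCNH2 3.1 expressed by viral transduction in U2OS cells; the rate constant is normalized against DMSO controls serving as positive and negative references.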
Akt phos inh – HTS Assay for Inhibitors of Akt Phophorylation: Primary Screen | Neuro2A IGF-stimulated pAkt S473 HTRF, 20 min; hits give low values | activity change, % for hits at 50 µM | 360,000 compounds, 0.32% hits | AID 651550, 2012; in the data active = activity change below about -80%; inconclusive = mostly about -51% to -80%
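Neuro2A cells in DMEM with 0.5% FBS, overnight at 37 deg C, given compound at single 50 µM final, then IGF (6 nM final) for 20 min at 37 deg C. Lysed; phospho-Akt Ser473 by HTRF after 24 h, 665/615 ratio.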
RXFP1 antagonist – qHTS Assay for Antagonists of the Relaxin Receptor RXFP1; Relaxin receptor 1 (Homo sapiens), Q9HBX9; activity change, negative = inhibition, % at 57.5 µM; 350,000 compounds, 0.59% hits; AID 1259400, 2018; HEK293-RXFP1, relaxin-stimulated cAMP HTRF, 30 min; hits give low values;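 active = activity change of -60% or lower, but not beyond a set lower limit; inconclusive = change between -60% and -40%, or beyond the set limit; inactive = change above -40%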
Target sequence (Q9HBX9 whole entry, looked up): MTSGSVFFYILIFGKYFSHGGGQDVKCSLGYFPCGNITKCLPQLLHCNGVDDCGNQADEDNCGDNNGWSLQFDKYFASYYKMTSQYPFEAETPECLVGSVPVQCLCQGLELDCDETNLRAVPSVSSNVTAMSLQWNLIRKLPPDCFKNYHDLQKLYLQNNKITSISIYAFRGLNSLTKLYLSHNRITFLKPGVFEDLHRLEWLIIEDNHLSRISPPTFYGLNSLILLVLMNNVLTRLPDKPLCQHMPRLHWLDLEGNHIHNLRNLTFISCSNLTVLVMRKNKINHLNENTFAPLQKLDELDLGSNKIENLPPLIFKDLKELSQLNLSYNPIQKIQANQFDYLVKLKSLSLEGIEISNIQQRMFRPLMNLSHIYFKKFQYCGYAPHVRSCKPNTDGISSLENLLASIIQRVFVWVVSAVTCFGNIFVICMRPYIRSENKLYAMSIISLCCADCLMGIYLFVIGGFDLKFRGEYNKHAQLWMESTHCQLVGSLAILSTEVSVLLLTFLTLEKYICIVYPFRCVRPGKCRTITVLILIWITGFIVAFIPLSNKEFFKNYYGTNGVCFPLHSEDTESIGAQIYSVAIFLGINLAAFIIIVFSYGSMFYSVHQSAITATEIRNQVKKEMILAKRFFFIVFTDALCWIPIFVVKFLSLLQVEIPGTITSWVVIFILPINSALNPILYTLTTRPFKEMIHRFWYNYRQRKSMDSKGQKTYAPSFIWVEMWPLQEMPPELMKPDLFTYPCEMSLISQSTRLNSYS
RXFP1 agonist – qHTS Assay for Agonists of the Relaxin Receptor RXFP1; AID 2676, 2010; HEK293T-RXFP1 cAMP TR-FRET, 30 min; response scale: percent of porcine relaxin response, buffer zero; 370,000 compounds, 0.3% hits; Relaxin receptor 1 (Homo sapiens), Q9HBX9; Potency, µM (series often up to 57.5 µM), without a hit: at the highest dose activation, hits mostly activators; active = well fitted activation curve with a large enough effect; inconclusive = small, poorly fitted or top-dose-only effect; also: potency is read from the fitted curve at half-maximal effect; nearly all actives have a fitted effect of over 60% in size
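HEK293T cells stably expressing RXFP1 were pretreated with the PDE4 inhibitor Ro 20174, exposed to compounds for 30 min at 37C, lysed, and cAMP was read by TR-FRET. Data normalized to buffer (basal) and 29 nM porcine relaxin (100%).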
KCNH2 WT inh – qHTS for Inhibitors of KCHN2 3.1: Wildtype qHTS | Voltage-gated inwardly rectifying potassium channel KCNH2 (Homo sapiens), Q12809 | U2OS, BacMam KCNH2, thallium flux FluxOr; hits give low values | activity change, % at 1.84 µM | 340,000 compounds, 0.37% hits;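 active = maximum activity change below -70%; inconclusive = maximum activity change between -70% and -50%; inactive = maximum activity change above -50%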
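U2OS cells transduced with wild-type KCNH2 virus are loaded with FluxOr dye for 45 min, and thallium flux is measured in kinetic reads before and after stimulation buffer. Rate constants are normalized to DMSO controls.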
Starred values were filed as active, the others as inactive; i = inactive; ? = inconclusive; . = not tested or not shown; ! = a repeat was not active. Shown are actives, neighbours in structure and some others; about 1.7% of the full set was active somewhere. % is scaled to controls: 0 for no effect and ±100 for the full control effect.

SMILES	KCNH2 3.1 block	Akt phos inh	RXFP1 antagonist	RXFP1 agonist	KCNH2 WT inh
CC(C)Cn1c(N)c(C(=O)COC(=O)c2cc(-c3ccccc3)nc3ccccc23)c(=O)n(C)c1=O	-24.8	i	.	0.3%	6.8
Cc1cccc(OCCC(=O)OCC(=O)Nc2c(C)nn(-c3ccccc3)c2C)c1	-9.8	i	-5.1	1.5%	-0.2
CCNC(=S)N/N=C/c1ccc(-c2ccccc2)o1	-9.0	i	-7.2	-1.3%	-11.9
CC(C)(C)c1ccc(/C=C/C(=O)Nc2nncs2)cc1	-82.7*	i	-3.8	2.5%	13.5
CC(/C=C/c1ccccc1F)=N\NC(=O)c1cccc(F)c1	17.8	i	-0.3	-0.5%	-3.9
O=C1c2ccccc2NC(c2ccc(Cl)cc2Cl)N1O (stereo not drawn)	1.8	-131.6%*	-8.7	-2.6%	-6.6
CCCSc1cc(N2CCN(C)CC2)nc(-c2ccc(OC)cc2)n1	-70.6*	-88.6%*	-34.4	-0.7%	-26.1
O=C(CCN1CCN(C(c2ccccc2)c2ccccc2)CC1)N/N=C/c1ccc(O)cc1O	-44.6	i	-4.7	1.0%	-8.8
CC(=O)Nc1ccc(N(C(=O)CNC(=O)c2ccco2)C(C(=O)NCc2ccco2)c2ccccc2F)cc1 (stereo not drawn)	-111.0*	i	-19.7	-0.2%	1.6
Cc1ccc(N(Cc2ccccc2)C(=O)c2ccc(F)c(S(=O)(=O)N3CCOCC3)c2)cc1	-93.5*	i	-0.3	1.7%	-12.0
CCOc1ccc(N2CC(c3nc4ccccc4n3CC(C)C)CC2=O)cc1 (stereo not drawn)	.	.	-14.7	-2.8%	.
O=C(COC(=O)C1CC(=O)N(Cc2ccco2)C1)c1ccc(OC(=O)c2ccco2)cc1 (stereo not drawn)	22.0	i	-7.3	-1.6%	-2.5
CCc1ccc(OCC(=O)N(Cc2ccc(C)cc2)Cc2ccco2)cc1	.	.	-61.4*	0.0%	.
O=C(c1ccc2c(=O)n3c(nc2c1)CCCCC3)N1CCN(c2ccccc2)CC1	-7.3	i	-13.3	0.2%	-12.5
COc1ccc(OC)c(S(=O)(=O)Nc2ccccc2SC)c1	-88.3*	i	-1.6	-3.6%	11.2
CCOc1ccc(NC(=O)C2CC(C)=C(C)CC2C(=O)O)cc1 (stereo not drawn)	3.9	-118.5%*	-1.2	1.1%	2.7
COC(=O)C1=C(C)NC(C)=C(C(=O)OC)C1C1CC=CCC1 (stereo not drawn)	1.8	-129.8%*	1.7	-0.2%	-6.3
COC(=O)c1c(NC(NC(C)=O)C(Cl)(Cl)Cl)sc2c1CCCC2 (stereo not drawn)	-6.0	i	-74.5*	-3.7%	9.8
CN1C[C@@H]2[C@@H]3C(=O)N(Cc4ccccc4)C(=O)[C@@H]3[C@](Cc3ccccc3)(C1=O)N2C(=O)c1ccc(C(C)(C)C)cc1	-16.5	i	.	.	8.7
CCOc1ccccc1NC(=O)C(c1ccccc1)N1CCN(CC(=O)N2CCOCC2)CC1 (stereo not drawn)	-82.9*	i	-2.4	-0.1%	-3.4
COC(=O)CN(c1ccc(C)c(Cl)c1)S(C)(=O)=O	7.4	-90.5%*	-16.5	-0.9%	5.5
O=C(CCC(=O)Nc1ccc(F)cc1)N/N=C/c1ccc(O)cc1O	-3.5	i	14.2	-0.5%	i
CN1CCN(C(=O)c2cnn(-c3ccccc3)c2NC(=O)c2ccc(Br)cc2)CC1	-75.8*	i	-6.4	.	-79.5*
O=C(NCc1ccccc1)N1CCC(n2cnc3cc(F)ccc32)CC1	-5.3	-112.3%*	-1.3	-0.1%	1.3
Cc1cc(C)cc(NC(=S)N2CCN(C(=O)c3ccco3)CC2)c1	2.9	i	-8.2	-1.4%	3.4
SMILES	KCNH2 3.1 block	Akt phos inh	RXFP1 antagonist	RXFP1 agonist	KCNH2 WT inh
O=C(NN=C1CCCC1)c1ccc(O)cc1	-4.2	i	5.0	1.7%	-10.9
Cc1cccc(C)c1NC(=O)CN(C)S(=O)(=O)c1ccc(-c2ccc(=O)[nH]n2)s1	-176.9*	i	-29.5	-1.1%	15.0
CN(C1CCCCC1)S(=O)(=O)c1ccc2c(c1)CCC(=O)N2	0.1	i	-3.2	0.3%	0.5
Cc1ccccc1NC(=O)c1c(C)nc(SCC(=O)OCc2ccccc2)c(C#N)c1-c1ccc(F)cc1	-113.8*	i	-1.1	-0.7%	1.0
COc1ccc(N(CC(=O)NCCSCc2c(F)cccc2Cl)S(C)(=O)=O)cc1OC	-5.1	i	-3.6	-2.0%	6.0
CN=c1scc(-c2cccs2)n1/N=C/c1ccccc1O	-2.6	i	?	-1.9%	-2.9
CCCCN(CC)CCNC(=O)c1cc2c(=O)n(C)c3ccccc3c2n1C	3.4	i	-1.7	3.0%	-2.2
CC1=NN(C(=O)c2csc(C)c2)C(O)(C(F)(F)F)C1 (stereo not drawn)	-1.1	i	-5.3	1.9%	-1.1
COc1ccc(C(=O)NC2CC2)cc1OC1CCN(Cc2ccc(Cl)cc2)CC1	.	i	-11.9	0.3%	-128.2*
COc1cc(C(=O)Nc2ccc3c(c2)Cc2ccccc2-3)cc(OC)c1OC	-91.3*	i	2.0	6.8%	-24.7
Cc1nn(-c2nc(-c3ccco3)cc(C(F)(F)F)n2)c(C)c1Cl	-3.1	-115.9%*	-3.4	0.9%	1.1
CC(C)(C)NC(=O)CCc1nnc(Cc2c[nH]c3ccccc23)o1	-109.7*	i	1.5	-1.9%	-12.5
O=C(N/N=C/c1cc(Br)c(O)c(Br)c1)c1cc2c(ccc3ccccc32)o1	-11.6	i	-100.1*	5.7%	0.2
Cn1c(SCC(=O)Nc2nncs2)nnc1C1CC1	-1.9	i	8.5	-0.3%	12.2
CCCn1c(C)cc(/C=C(\C#N)C(=O)OCC(=O)NC(=O)NC(C)(C)C)c1C	3.5	i	.	0.2%	48.8
CC(=O)Nc1cccc(-c2csc(Nc3ncccn3)n2)c1	.	.	.	0.3%	.
Cc1ncc(CO)c2c1Oc1nc(-c3ccccc3F)nc(SCC(=O)N(C)c3ccccc3)c1C2	-14.8	i	-91.0*	-0.5%	-6.4
COc1ccccc1-c1c(NC(=O)c2ccco2)n(-c2ccccc2)nc(C)c1=O	.	.	.	2.4%	.
COc1ccccc1NC(=O)c1cccc(N2C(=O)C3C4C=CC(C4)C3C2=O)c1 (stereo not drawn)	13.0	i	-77.0*	-4.8%	1.8
CC1(C)CCC(=O)N2CC[C@H]3C[C@H](OC(=O)Nc4ccc5c(c4)OCO5)C[C@@H]1[C@H]32	-135.4*	i	.	0.6%	-9.9
CCOc1ccc(NC(=O)C2CSC(c3ccncc3)=N2)cc1 (stereo not drawn)	-172.8*	i	12.6	1.8%	-120.4*
Cc1cccc(C)c1NC(=O)CSc1nnc(-c2ccco2)c(-c2ccco2)n1	3.8	i	-67.8*	0.0%	5.7
O=C(O)C1CCC1	.	.	10.2	.	.
